Source: PubChem BioAssay
FBPA coupling cs: counter-screen for Giardia aldolase inhibitors: coupling enzyme system; coupling enzyme system counterscreen, AmpLite Red fluorescence; actives 0.67% (n = 290,000); activity change, negative = inhibition, % at 58.2 µM, hits read low; in the data active means activity change below about -30%
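Counterscreen lacking aldolase: glyceraldehyde-3-phosphate coupling-enzyme reagent preincubated 10 min at RT with compound (at 57.5 uM final), then substrate/coupling system with AmpLite Red added; fluorescence read at 525/598 nm after 20 min RT.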
Tau fluor cs: counter-screen for tau fibril formation inhibitors. actives 0.93% (n = 280,000). tau K18 P301L Alexa594 fluorescence, heparin fibrillization. Potency, µM (titrated, usually from 57.7 µM), for inactives: at the highest dose activity change, negative = decrease; further: potency means the concentration at half of the fitted maximal effect; nearly all actives have a fitted effect of over 55% in size
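Human tau K18 P301L (15 uM unlabeled, 0.24 uM Alexa 594-labeled) in 100 mM sodium acetate pH 7 with 20 uM heparin, 6 hr at 37 C. ThT 30 uM added, 1 hr ambient; Alexa 594 FP and total fluorescence read at 555/632 nm.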
Tau fibril ThT: tau fibrillization inhibition (ThT binding); P10636; recombinant tau K18 P301L, heparin-induced fibrillization, ThT fluorescence; Potency, µM (series often up to 57.4 µM), for inactives: at the highest dose activity, negative = inhibition, usual class: inhibitors; actives 2.1% (n = 270,000); AID 1460; further: potency means the concentration at half of the fitted maximal effect; nearly all actives have a fitted effect of over 55% in size
Target sequence (P10636 561-689 P618L limits assumed): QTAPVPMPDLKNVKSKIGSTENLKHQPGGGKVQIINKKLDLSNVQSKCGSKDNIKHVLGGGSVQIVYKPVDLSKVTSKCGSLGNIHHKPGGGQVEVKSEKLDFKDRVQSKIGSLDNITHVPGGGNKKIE
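Using a mix of unlabeled (15 uM) and Alexa 594-labeled (0.24 uM) tau K18 P301L, heparin-triggered fibrillization over 6 hr at 37 C was scored by ThT fluorescence.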
Sfp inh: inhibitors of Bacillus subtilis Sfp phosphopantetheinyl transferase; Potency, µM, without a hit: largest response in the series, negative = inhibition, most hits filed as inhibitors; actives 3.5% (n = 310,000); Biochemical Sfp PPTase activity, qHTS;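 further: the enzyme is Sfp with the accession as filed and its product quenches rhodamine fluorescence; potency means the concentration at half of the fitted maximal effect; 0% = enzyme reaction without inhibitor and -100% = no enzyme wells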
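Fluorescence-quenching assay: 15 nM Sfp-PPTase preincubated 15 min at room temperature with compound, then 5 uM rhodamine-CoA and 12.5 uM BHQ-2-labelled YbbR peptide added. Fluorescence (ex 525/em 598 nm) read at start and after 30 min; difference gives rate.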
Tau fibril FP: blocks human tau fibril formation measured by polarization | AID 1468 | actives 0.39% (n = 280,000) | Potency, µM (doses to about 57.7 µM), inactives show at the top dose activity, negative = inhibition, actives largely listed as inhibitors | K18 P301L tau heparin fibrillization, Alexa594 FP, 6 h | P10636; further: potency means the concentration at half of the fitted maximal effect; nearly all actives have a fitted effect of over 55% in size
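Quantitative HTS format: compounds meet 15 uM recombinant K18 P301L tau and Alexa 594-tau tracer in 100 mM sodium acetate pH 7; 20 uM heparin triggers fibrillization at 37 C over 6 hr; FP gives the signal.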
JMJD2E inh: inhibitors of human JMJD2E histone demethylase; JMJD2E catalytic domain, FDH-coupled NADH fluorescence (FDH is formaldehyde dehydrogenase); Potency, µM (top dose mostly 57.1 µM), inactives show top-dose activity change, negative = inhibition, most hits filed as inhibitors; actives 1.6% (n = 230,000); AID 2147; active means well fitted inhibition curve with a large enough effect, not every such curve was filed as active; inconclusive means small, poorly fitted or top-dose-only effect, or another doubt; inactive means no such curve, though single readings can be large or run the other way;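 further: potency means the concentration at half of the fitted maximal effect; 0% = wells with enzyme and -100% = buffer wells without enzyme; nearly all actives have a fitted effect of over 50% in size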
Target sequence (B2RXH2 1-337 limits assumed): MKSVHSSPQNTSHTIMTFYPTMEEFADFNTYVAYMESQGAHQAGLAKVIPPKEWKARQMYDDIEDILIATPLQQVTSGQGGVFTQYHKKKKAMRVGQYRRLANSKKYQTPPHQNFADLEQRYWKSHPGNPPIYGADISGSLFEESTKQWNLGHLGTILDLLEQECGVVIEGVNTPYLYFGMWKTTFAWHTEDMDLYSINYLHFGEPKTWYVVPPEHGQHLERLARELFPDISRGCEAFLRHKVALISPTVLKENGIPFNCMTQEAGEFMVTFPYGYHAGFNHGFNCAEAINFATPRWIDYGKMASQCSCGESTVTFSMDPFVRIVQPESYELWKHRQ
An asterisk follows results filed as active; ? = inconclusive; nt = not tested or not shown; [ ] = remark or other dose. In the library only some 5.3% were active in any assay of this set; here they are far more common. Unless noted, the call rests on the fitted dose curve; in most records, active means well fitted curve in the direction sought with a large enough effect; inconclusive means small, poorly fitted or top-dose-only effect, or another doubt; inactive means no such curve, though single readings can be large; an effect the other way counts as inactive or inconclusive. Unless noted, on the % scale 0 is the no-effect control and ±100 the full control effect.

SMILES	FBPA coupling cs	Tau fluor cs	Tau fibril ThT	Sfp inh	Tau fibril FP	JMJD2E inh
[O-]/C(=C(\C(=S)Nc1cccc2ccccc12)[n+]1ccccc1)c1ccc2c(c1)OCCO2	-46*	?	13µM*	45µM*	?	?
COC(=O)c1c(N)sc(C(=O)N2CCOCC2)c1C	0	-3%	-6%	23%	-1%	8%
COc1ccccc1N1CCN(C(=O)c2ccc3c(c2)N(Cc2cc(C)ccc2C)C(=O)c2ccccc2S3(=O)=O)CC1	nt	-9%	-1%	nt	6%	nt
c1coc(-c2nc3nc4ccccc4nc3n2CC2CCCO2)c1 (centres undefined)	-23	-11%	-14%	79µM*	5%	?
Cc1ccc(-n2sc3ccccc3c2=O)cc1S(=O)(=O)N1CCCCC1	3	-19%	16µM*	1.6µM*	32µM*	11µM*
O=[N+]([O-])c1cccc(N/N=C/c2cccc3ccccc23)c1	-6	8.9µM*[quencher]	?	-2%	-2%	?
CCOc1ccc2nc(NC3=NC(c4ccc(OC)cc4)CC(=O)N3)nc(C)c2c1 (centres undefined)	0	-13%	?	22µM*	-3%	?
COc1ccccc1N1CCN(C(=O)c2cc3c(=O)n(Cc4cccnc4)ccc3nc2C)CC1	nt	9%	11%	nt	4%	nt
COc1ccc(C2C(C(=O)c3ccco3)=C(O)C(=O)N2c2nnc(C)s2)cc1OC (centres undefined)	9	nt	nt	-23%	nt	nt
CSC1=C(C#N)C(c2ccccc2Cl)C2=C(N1)c1ccccc1C2=O (centres undefined)	-3	?	28µM*	-9%	?	-7%
CSCC[C@H](NC(=O)[C@H](CCCN=C(N)N)NC(=O)[C@@H]1CCCN1C(=O)[C@H](Cc1ccccc1)NC(=O)[C@H](C)NC(=O)[C@H](CC(C)C)NC(=O)[C@H](Cc1ccc(O)cc1)NC(=O)[C@H](CC(N)=O)NC(=O)[C@@H](N)CCSC)C(N)=O	1	nt	nt	6%	nt	nt
Nc1cc(=O)[nH]c(=O)n1Cc1ccccc1	0	1%	5%	11%	-1%	-4%
COc1ccc(NC(=O)CSc2nc(-c3ccc(OC)cc3)[nH]c2-c2ccc(OC)cc2)cc1	nt	8.9µM*[quencher]	-11%	nt	7%	nt
COc1ccc(N2CCN(C(=O)c3ccc(-c4nc(COc5ccccc5)c(C)o4)cc3)CC2)cc1	nt	0%	-13%	nt	10%	nt
O=C(NCCc1ccc(F)cc1)C(=O)NCC(c1ccc2c(c1)OCO2)N1CCOCC1 (centres undefined)	nt	9%	13%	nt	1%	nt
CC(C)c1ccc(CNc2nc(-c3ccco3)nn2C(=O)c2ccc([N+](=O)[O-])cc2)cc1	nt	16µM*[quencher]	?	nt	1%	nt
COc1ccc(C(=O)/C=C/C(=O)N(Cc2ccccc2)C(C(=O)NC2CCCCC2)c2ccncc2)c(O)c1 (centres undefined)	-1	-6%	-13%	-2%	-1%	0%
O=C(c1ccc2c(c1)CCN2S(=O)(=O)c1ccc(Cl)cc1)N1CCN(c2ccccc2F)CC1	nt	?	?	nt	1%	nt
Cc1ccc(C2C(C#N)=C(N)Oc3n[nH]c(-c4cccs4)c32)cc1 (centres undefined)	-5	?	?	17%	-5%	7.1µM*
O=C(O)CCN1CC2([N+](=O)[O-])C=CC(=O)C([N+](=O)[O-])(C1)C2CC(=O)c1ccccc1 (centres undefined)	-52*	1%	11%	?	6%	5%
CCCn1c(C2CCCN2c2nc(-c3ccc(C)cc3)cs2)nc2ccccc21 (centres undefined)	0	nt	nt	50µM*	nt	nt
COc1ccc(Nc2nc(N/N=C/c3ccc(N(C)C)cc3)nc(C)c2[N+](=O)[O-])cc1	2	11µM*[quencher]	3.2µM*	1%	9%	-1%
Cc1c(Cl)c(C(=O)NNC(=S)Nc2ccc(F)cc2)nn1C	-1	0%	-6%	13%	3%	20µM*
COc1ccc(NC(=O)Cn2nc(SC)c(S(=O)(=O)c3ccc(C)cc3)c2N)cc1OC	nt	-28%	-4%	nt	-13%	nt
Cc1ccc(-c2nc(SCCOc3ccccc3C)n3[nH]c(=O)cc3n2)cc1	nt	-5%	-8%	nt	-4%	nt
SMILES	FBPA coupling cs	Tau fluor cs	Tau fibril ThT	Sfp inh	Tau fibril FP	JMJD2E inh
CN1CCN(/N=C/c2nc(-c3ccccc3Cl)n3ccccc23)CC1	2	-10%	-2%	14%	3%	-29%
COc1c(Br)cc(/C=N/n2c(-c3ccccc3)n[nH]c2=S)c(O)c1Br	6	nt	nt	50µM*	nt	nt
CCCCC/C=C\C/C=C\C/C=C\CCCCCCC(=O)NCC(=O)O	3	-4%	-9%	2%	2%	6%
CCOc1ccc(C=C2SC(=O)N(CCN)C2=O)cc1	-2	nt	nt	-9%	nt	nt
CCOC(=O)C1CCN(C(=O)c2nn(-c3ccc(OC)c(Cl)c3)c(=O)c3c2c2ccccc2n3C)CC1	nt	-16%	-6%	nt	-12%	nt
CC(C(=O)Nc1cccc([N+](=O)[O-])c1)[n+]1ccccc1 (centres undefined)	-19	13%[2.34 µM]	22µM*	20µM*	-55%	10%
Cc1cccc2c(=O)cc(CSc3ccccc3NC(=O)C(C)(C)C)[nH]c12	nt	-2%	-1%	nt	-1%	nt
CN1C(=O)CC2(C=CC(=O)C=C2OC(=O)c2ccccc2)c2ccccc21 (centres undefined)	4	nt	nt	-26%	nt	nt
Cn1c(=O)c2ccccc2n2c(=S)[nH]nc12	0	nt	nt	50µM*	nt	nt
COc1ccc(Nc2cc(C(=O)NCCCN(C)Cc3ccccc3)c3ccccc3n2)cc1OC	nt	28µM*[quencher]	?	nt	?	nt
O=C(Nc1cccc(Cl)c1)Nc1cc(S(=O)(=O)N2CCOCC2)ccc1N1CCCC1	1	14µM*[quencher]	-1%	-18%	-2%	?
Cc1nc(NC2CCCCC2)c2nc(-c3ccccc3)n(CC3CCN(C)CC3)c2n1	2	-21%	-12%	12%	-6%	?
CCOC(=O)c1cnc2ccc(OC(F)(F)F)cc2c1Nc1ccccc1C(=O)O	nt	-3%	-13%	nt	3%	nt
CCC(CC)C(=O)Nc1ccc(OCc2cc(=O)n3c4c(sc3n2)CCCC4)cc1	nt	-3%	-4%	nt	-5%	nt
Cc1cc2ccccn2c1C(=O)c1ccc(NN)c([N+](=O)[O-])c1	-4	?	10µM*	-28%	4%	3%
COc1ccc2nc(NNC(=O)C3COc4ccccc4O3)sc2c1 (centres undefined)	5	?	?	79µM*	-15%	?
O=C(CSc1ccccn1)c1ccc(F)cc1	3	-2%	-12%	?	-2%	-5%
CCn1c2ccccc2c2nnc(N3CCN(c4ccc(F)cc4)CC3)nc21	nt	-8%	-8%	nt	-2%	nt
NC(=O)c1ccc(N2CCN(c3ccc(O)cc3)CC2)c([N+](=O)[O-])c1	-9	-21%	18µM*	32µM*	1%	-20%
COc1cccc(/C=N/Nc2nc(C)cc(=O)[nH]2)c1OC	0	nt	nt	56µM*	nt	nt
